Compound activity as filed in PubChem.
rCAG RNA binder: binds r(CAG) RNA repeats; r(CAG) RNA repeat, TO-PRO-1 dye displacement fluorescence; inhibition, % at 3 µM; actives 1.3% (n = 370,000); AID 651821;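 active means inhibition above the plate cutoff, the mean of all test compounds on that plate plus 3 SD, cut at about 35% in these data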;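 further: higher means more dye released from RNA so lower well fluorescence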
FAS TE block: blocks the thioesterase domain of human fatty acid synthase; recombinant FAS-TE, OMFH fluorogenic substrate, fluorescence endpoint; inhibition, % at 15 µM; actives 0.67% (n = 360,000); AID 602261;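 active means compounds whose normalised, plate-corrected inhibition of enzyme fluorescence in the single-dose primary screen is 50% or more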
GRIN3A LBD mod: modulates the human NR3A ligand-binding domain; NR3A LBD differential scanning fluorimetry, Tm shift; 0% = protein alone, 100% = glycine-bound protein; Tm shift relative to glycine control, % at 25 µM; actives 2.5% (n = 340,000);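 active means melting temperature shift of at least 10% of the positive control shift, at one fixed dose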
NadD inh: inhibitors of Staphylococcus aureus NadD; purified NadD enzyme, colorimetric absorbance read-out; inhibition, % at 20 µM; actives 0.78% (n = 360,000); in the data active means inhibition above about 26%
rCAG binder conf: r(CAG) RNA repeat binding, confirmation. TO-PRO-1 dye displacement fluorescence. actives 70% (n = 4,300). inhibition, % at 3 µM. shares compounds with rCAG RNA binder;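 active means inhibition above a per-plate cutoff, the mean inhibition of sample wells plus 3 SD, cut at about 35% in these data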;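 further: loss of TO-PRO-1 fluorescence as compound displaces dye from 1x1 AA loop RNA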
dCAG dye counter: disrupts DNA CAG TO-PRO-1 complex, flagging rCAG hits; shares compounds with rCAG RNA binder; actives 94% (n = 4,300); d(CAG) DNA oligo TO-PRO-1 dye displacement, fluorescence; inhibition, % at 3 µM;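 active means inhibition above its plate's cutoff, the mean test-well inhibition plus 3 SD, cut at about 4.8% in these data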;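 further: hits displace the dye from DNA and so lower well fluorescence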
DNA CAG DR: DNA CAG dye complex inhibition, dose response counter-screen. shares compounds with rCAG RNA binder. DNA CAG/GTC duplex TO-PRO-1 dye displacement fluorescence. IC50, µM. actives 20% (n = 250). AID 686960; in the data active means IC50 below about 10 µM
Each line names hits and unclear results; the compound was inactive in the other large screens (follow-up assays come after a bar, where shown). An excerpt weighted towards active compounds, which were near 4.3% of everything screened.

CC(C)(C)c1ccc(-c2nnc(SCC(=O)Nc3ccc(S(=O)(=O)Nc4nccs4)cc3)n2Cc2ccco2)cc1	rCAG RNA binder 51.0 (no result: FAS TE block, GRIN3A LBD mod, NadD inh) | rCAG binder conf 46.6 | dCAG dye counter 19.5
Cc1cccc(C)c1-n1cccc1/C=C1\SC(=S)N(c2cccc(C(=O)O)c2)C1=O	rCAG RNA binder 84 | rCAG binder conf 78 | dCAG dye counter 41
COc1ccc(C(=O)N=c2sc3c(C)ccc(OC)c3n2C)cc1OC	none
Cc1ccc(NC(=O)CCS(=O)(=O)c2ccccc2)cc1C	none (no result: FAS TE block, GRIN3A LBD mod, NadD inh)
C[C@]12Cc3ccccc3C1CC1=N[C@@H](c3ccccn3)O[C@@]13C[C@@H]2C(=O)N3C1CCN(Cc2ccccc2)CC1 (some centres not stated)	none (no result: FAS TE block, GRIN3A LBD mod, NadD inh)
CC(C)n1nnnc1C1c2ccccc2OCC(=O)N1Cc1cccc(C(F)(F)F)c1 (configuration not stated)	none (no result: FAS TE block, GRIN3A LBD mod, NadD inh)
O=C(Nc1ccc(Cl)cc1C(=O)O)c1ccc2c(c1)C(=O)N(Cc1ccco1)C2=O	rCAG RNA binder 86 | rCAG binder conf 88 | dCAG dye counter 75
O=S(=O)(NCC(c1ccc2c(c1)OCO2)N1CCOCC1)c1ccc(Br)cc1 (configuration not stated)	none
COc1cccc(CN2C(=O)C(C)Oc3ccccc32)c1 (configuration not stated)	none
Cn1cnnc1SCC(=O)Nc1sc2c(c1C#N)CCCCC2	none
COC(=O)[C@]12C[C@H](CC(=O)N3CCN(C(=O)c4ccco4)CC3)C(=O)N(CCc3ccc(OC)c(OC)c3)C1=C[C@H](C1CCCC1)O[C@@H]2C	none (no result: FAS TE block, GRIN3A LBD mod, NadD inh)
CCCCOc1ccc(NC(=O)Nc2nnc(C)s2)cc1	rCAG RNA binder 37 | rCAG binder conf inactive | dCAG dye counter 8.2
Cc1ccc2c(c1)c1c3n2CC(=C2C(=O)OC(C)(C)OC2=O)NC3CCC1 (configuration not stated)	rCAG RNA binder 47 | rCAG binder conf inactive | dCAG dye counter 18
Cc1ccccc1S(=O)(=O)N1[C@@H](c2ccccc2)C(C(=O)O)=CC[C@H]1c1ccc(Cl)cc1	rCAG RNA binder 65.4 | rCAG binder conf 74.0 | dCAG dye counter 36.4
COc1cc(OC)c(/C=N/NC(=O)c2ccc(NC(C)=O)cc2)cc1Br	none
O=C(CSc1nc2ccccc2s1)NNC(=S)Nc1ccc(Cl)cc1	rCAG RNA binder 58.2, GRIN3A LBD mod 32.1 | rCAG binder conf 69.1 | dCAG dye counter 30.3
CCCCOCC1CN(CCCC)S(=O)(=O)c2c(cccc2Sc2ccc(SC)cc2)O1 (configuration not stated)	none (no result: FAS TE block, GRIN3A LBD mod, NadD inh)
O=C(c1ccc(Cl)c(S(=O)(=O)N2CCc3ccccc32)c1)N1CCN(c2ccccc2O)CC1	none
COc1cccc(Nc2nc3ccccc3nc2NS(=O)(=O)c2cccs2)c1	rCAG RNA binder 74, GRIN3A LBD mod 21 | rCAG binder conf 88 | dCAG dye counter 59
C=CCCC(=O)Nc1nc(C)c(-c2csc(Nc3ccc(Cl)cc3Cl)n2)s1	rCAG RNA binder 35.7, GRIN3A LBD mod 12.2 | rCAG binder conf inactive | dCAG dye counter 12.6
NC1=NC(=O)/C(=C\c2ccc(-c3ccc(Cl)cc3)o2)S1	rCAG RNA binder 48 | rCAG binder conf inactive | dCAG dye counter 8.6
COC(=O)[C@]12C[C@H](CC(=O)N3CCN(C(=O)c4ccco4)CC3)C(=O)N(Cc3ccccc3)C1=C[C@H](C(C)C)O[C@@H]2C1CC1	none (no result: FAS TE block, GRIN3A LBD mod, NadD inh)
CCC1=NN2C(=N)/C(=C\c3ccc(SCc4ccco4)o3)C(=O)N=C2S1	rCAG RNA binder 65 | rCAG binder conf 56 | dCAG dye counter 20
COC(=O)[C@]12C[C@H](CC(=O)NCc3cccs3)C(=O)N(Cc3ccc4c(c3)OCO4)C1=C[C@H](COCc1ccccc1)O[C@@H]2C	none (no result: FAS TE block, GRIN3A LBD mod, NadD inh)
N#CC1=C(S)N(c2ccccc2)C(c2ccc(-c3ccccc3Cl)o2)NC1=O (configuration not stated)	rCAG RNA binder 52 | rCAG binder conf 76 | dCAG dye counter 40
Cc1ccc([C@@H]2CC=C(C(=O)O)[C@H](c3ccc(Cl)cc3)N2S(=O)(=O)c2ccc(C)cc2)cc1	rCAG RNA binder 84 | rCAG binder conf 78 | dCAG dye counter 45
